Screen size: about 16,000 compounds; about 4,000 (25%) were called active. Not shown: some 26% with an inconclusive outcome. Only a sample is shown. Unmarked numbers belong to inactive results. The call rests on the fitted dose curve; in most records, active means well fitted curve in the direction sought with a large enough effect; inconclusive means small, poorly fitted or top-dose-only effect, or effect the other way; inactive means no such curve, though single readings can be large or run the other way.
On the % scale 0 is the no-effect control and ±100 the full control effect.

The target in this assay is Cytochrome P450 2C9 (Homo sapiens) (UniProt P11712). Nature of the assay: Cytochrome panel assay with activity outcomes. The conditions noted are these: recombinant CYP, pro-luciferin dealkylation, luminescence, p450-cyp2c9; series mostly up to 57.1 µM.
Cytochrome P450 2C9 (Homo sapiens), sequence (P11712 whole entry, looked up): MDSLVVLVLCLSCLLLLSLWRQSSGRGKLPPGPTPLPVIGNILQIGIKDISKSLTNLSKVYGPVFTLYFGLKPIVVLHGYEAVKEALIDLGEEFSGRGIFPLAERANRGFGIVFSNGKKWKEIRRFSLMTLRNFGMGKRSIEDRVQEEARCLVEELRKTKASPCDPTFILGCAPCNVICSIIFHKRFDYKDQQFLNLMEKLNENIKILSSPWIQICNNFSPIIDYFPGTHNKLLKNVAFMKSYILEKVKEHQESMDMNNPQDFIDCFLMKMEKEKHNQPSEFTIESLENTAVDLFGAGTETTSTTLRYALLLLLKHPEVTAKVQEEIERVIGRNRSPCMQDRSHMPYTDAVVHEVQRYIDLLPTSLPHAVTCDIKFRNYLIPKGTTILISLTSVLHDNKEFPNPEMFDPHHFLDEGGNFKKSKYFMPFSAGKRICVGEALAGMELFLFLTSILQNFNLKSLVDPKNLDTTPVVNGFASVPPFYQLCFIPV
As for `Cc1ccc(S(=O)(=O)O[C@@H]2[C@H]([C@@H]3COC(C)(C)O3)O[C@H]3OC(C)(C)O[C@@H]32)cc1`, the activity, negative = inhibition was 4.54% [at 11.4 µM]. As usually defined, the AC50 is the midpoint of the concentration-response curve, whichever way the signal moves. As to `Cc1nc(NS(=O)(=O)c2ccccc2C)c2c3c(sc2n1)CCC3`, the AC50 was 2.51 µM (active). Consider `CSc1nsc(/C=C/Nc2ccc(Cl)cc2)c1C#N`, for which the AC50 is 2.24 µM (active). Turning to `CO[C@]1(NC(=O)C2SC(=C(C(N)=O)C(=O)O)S2)C(=O)N2C(C(=O)O)=C(CSc3nnnn3C)CS[C@H]21` (stereo partly specified), the activity, negative = inhibition is 20.1% [at 25.6 µM]. `CC(=O)[C@H](C(=N)C#N)C(=O)Nc1ccccc1`: the activity, negative = inhibition is 10.8% [at 11.4 µM].

Regarding `O=C(Nc1ccc(Cl)c(Cl)c1)N1CCC(N2CCCCC2)CC1`, the AC50 entry is “inactive”. With `CC(C)Cn1cnc2c(SCc3ccccn3)nc(N)nc21`, the activity, negative = inhibition was 0.334% [at 11.4 µM]. For `O=C(CCCNS(=O)(=O)c1cccc2nsnc12)NCCc1ccccc1`, the AC50 was 11.2 µM (active). For the molecule `Cc1nn(-c2ccccc2)c2c1C(=O)N(Cc1ccccc1)C(=O)C(C)(C)C2`, the AC50 is 17.8 µM (active). With `C/C(=N\NC(=O)Cc1ccc(Cl)cc1)c1ccccn1`, the AC50 is 14.1 µM (active). On to `N#Cc1ccc(CN2CCCC3(CCN(S(=O)(=O)c4ccccc4)CC3)C2)cc1`, for which the AC50 is 12.6 µM (active).

As for `Cc1cccc(-n2nc([N+](=O)[O-])c(=NCc3cccnc3)n2O)c1`, the AC50 is 10 µM (active).

For the molecule `N#C/C(=C\c1ccc(N2CCCC2)c([N+](=O)[O-])c1)c1nc2ccccc2[nH]1`, the AC50 is 2.51 µM (active).

For `CCOC(=O)C1C(=O)NC(C)C1c1ccccc1` (stereo unspecified), the AC50 entry was “inactive”.

For `OC(COCC1COc2ccccc2O1)CN1CCc2ccccc2C1` (stereo unspecified), the AC50 entry is “inactive”.

On to `COc1cc2c(cc1OC)[C@H](c1ccccc1)CN(C)CC2`, for which the AC50 result is “inactive”. In the case of `CCO[P@]1(=O)OC[C@@H]2O[C@H](n3cnc4c(N)ncnc43)[C@H](O)[C@@H]2O1`, the activity, negative = inhibition is -1.07% [at 11.4 µM]. For the molecule `Cc1c(NC(=O)NC(C)N2C(=O)C3C4C=CC(C4)C3C2=O)c(=O)n(-c2ccccc2)n1C` (stereo unspecified), the AC50 entry was “inactive”. For the molecule `CCOC(=O)c1c(C)oc2c1c(C=NC1CCS(=O)(=O)C1)c(O)c1ccccc12` (stereo unspecified), the AC50 result is “inactive”. On the same count and under the same terms, to `Cn1c(=O)n(C)c2cc(/C=N/n3cnnc3)ccc21` belongs 2.24 µM (active).

Regarding `C[N+](C)(C)CCCCCNCC12CC3CC(CC(C3)C1)C2`, the AC50 result is “inactive”. The same measure, in the same setting: to `Cn1c(=O)n(-c2cccc(Cl)c2)c(=O)c2c3c(sc21)COC(C)(C)C3` belongs 15.8 µM (active); to `COC(=O)c1ccccc1NS(=O)(=O)c1ccc2c3c(cccc13)C(=O)N2`, 0.178 µM (active).

On to `O=C(N/N=C/c1cccc(OC2CSC2)c1)c1ccccc1O`, for which the AC50 result is “inactive”. For the molecule `CCOC(=O)C1=C(N)Oc2ccc(Br)cc2[C@@H]1[C@@H](C#N)C(=O)OCC`, the AC50 result was “inactive”. Consider `CN1CCN(C2=Nc3ccccc3Oc3ccc(Cl)cc32)CC1`, for which the AC50 entry is “inactive”.

`CC(C)n1cc(/C=C2/SC(=O)N(CC(=O)Nc3ccc4c(c3)OCO4)C2=O)c2ccccc21`: the AC50 was 3.98 µM (active). For the molecule `COc1ccccc1N1CCN(CCCCN2C(=O)CCC2=O)CC1`, the AC50 is 3.98 µM (active). For the molecule `O=C(Nc1ccccc1)N1CC[C@@]2(CCCN(C(=O)c3cc(C(F)(F)F)cc(C(F)(F)F)c3)C2)C1`, the AC50 entry is “inactive”.

Regarding `CC(C)Cn1c(-c2nn(C)cc2Cl)n[nH]c1=S`, the AC50 entry was “inactive”. As to `COc1ccc(CNc2cc(-c3ccoc3)ncn2)c(OC)c1`, the activity, negative = inhibition is 3.4% [at 2.29 µM].

Consider `Cc1[nH]n(C(C)(C)C)c(=O)c1Sc1ccc(Cl)cc1`, for which the AC50 is 12.6 µM (active). In the case of `CCOC(=O)c1cn(-c2nc(-c3ccc(Cl)cc3)cs2)c2c(F)c(N3CC(C)OC(C)C3)c(F)cc2c1=O` (stereo unspecified), the AC50 result was “inactive”. For `O=C(CCS(=O)(=O)c1cccc2nsnc12)NC1CCCCC1`, the AC50 entry was “inactive”. Regarding `N#Cc1cccc(NC(=O)N2CC[C@@]3(CCCN(C(=O)c4ccco4)C3)C2)c1`, the AC50 result is “inactive”. Same read-out and setting: to `COc1ncc2nc(-c3ccc(F)cc3)c(=O)n(Cc3ccc(F)cc3)c2n1` belongs “inactive”; to `O=c1ccc(NS(=O)(=O)c2ccccc2)cn1Cc1ccc(Cl)c(Cl)c1`, 2.51 µM (active); to `CCOC(=O)c1cnc(-c2ccccc2)nc1Oc1ccccc1`, 6.31 µM (active). Turning to `OC[C@@H]1O[C@@H](N2CCN([C@@H]3O[C@@H](CO)[C@@H](O)[C@H](O)[C@H]3O)CC2)[C@@H](O)[C@H](O)[C@H]1O`, the activity, negative = inhibition is 7.18% [at 11.4 µM]. Consider `CCON=C1C(C)(C)C(C)(C)C(C)(C)C1(C)C`, for which the activity, negative = inhibition was 4.67% [at 11.4 µM]. For the molecule `COc1ccc(COC(=O)N/N=C2/C[C@@H](O)[C@@H](O)[C@@H]3[C@@H]4C(=O)N(C(C)(C)C)C(=O)[C@H]4CC[C@H]23)cc1`, the activity, negative = inhibition was 20.6% [at 11.4 µM]. Same read-out and setting: the result for `OCCCNCc1ccccn1` reads 9.34% [at 11.4 µM]. On to `O=C(O)CC1(C(=O)O)CCCCC1`, for which the activity, negative = inhibition is -2.68% [at 11.4 µM]. With `CCn1c(SCC(=O)NC2CCCCC2)nc2c(c1=O)SC(C)C2` (stereo unspecified), the AC50 entry is “inactive”. With `COc1ccc(C(=O)NC2(C(F)(F)F)C(=O)Nc3c2c(=O)[nH]c(=O)n3CCc2ccc(OC)c(OC)c2)cc1` (stereo unspecified), the AC50 entry was “inactive”. On to `COc1ccccc1CNc1ncncc1-c1ccccc1Cl`, for which the activity, negative = inhibition was -27.8% [at 2.29 µM]. `CC1(C)CC(=O)C(C(C#Cc2ccccc2)C2=C(O)CC(C)(C)CC2=O)=C(O)C1`: the AC50 is 15.8 µM (active). Still for that read-out and setting: the result for `O=[N+]([O-])c1cccc2c(Br)[nH]nc12` reads “inactive”; that for `O=C(Cn1cnc([N+](=O)[O-])c1)NCc1ccc(F)cc1`, “inactive”. The same measure, in the same setting: the result for `COc1ccc2[nH]cc(CCNc3ncncc3-c3ccccc3Cl)c2c1` reads 0.2 µM (active). Consider `CCSC[C@@H](N)C(=O)O`, for which the activity, negative = inhibition was 4.58% [at 11.4 µM]. As to `CCOC(=O)c1c(-c2ccccc2)nc2c(C)cccn12`, the AC50 was 11.2 µM (active). Take `COc1cccc(Nc2ncc3nc(-c4ccccc4)c(=O)n(C)c3n2)c1`: the AC50 result is “inactive”.

`CC(=O)NCCNc1ccnc(-c2ccccc2C(F)(F)F)n1`: the activity, negative = inhibition is 9.95% [at 2.29 µM]. In the case of `COc1ccc([C@@H]2CNC(=O)C2)cc1OC1CCCC1`, the AC50 result is “inactive”. `Nc1ncnc2c1ncn2[C@@H]1O[C@@H](C(=O)NC2CC2)[C@H](O)[C@@H]1O`: the AC50 entry was “inactive”. As to `O=C(Nc1cccc(NC(=O)N2CCN(c3ccccc3)CC2)c1)N1CCN(c2ccccc2)CC1`, the half-maximal activity concentration (AC50) is 7.94 µM (active).

As for `Cc1ccccc1-c1cncnc1Nc1ccccc1`, the activity, negative = inhibition was -13.5% [at 2.29 µM]. On to `Cn1nc(C(F)(F)F)c(C(=O)Nc2ccc(F)cc2F)c1Sc1cccc(C(F)(F)F)c1`, for which the AC50 was 1.58 µM (active). On to `O=C(c1ccccc1)c1c[nH]c(C(=O)NCc2cccnc2)c1`, for which the AC50 was 11.2 µM (active). Regarding `C[C@H]1[C@H](C)OC(=O)C[C@H](O)C[C@H](O)C[C@H](O)CC[C@H](O)[C@H](O)CC(=O)C[C@H](O)[C@H](C(=O)O)[C@H](O)C[C@H](O[C@@H]2O[C@@H](C)[C@H](O)[C@@H](N)[C@@H]2O)C=CC=CC=CC=CCCC=CC=C[C@@](C)(O)[C@H]1O`, the activity, negative = inhibition is 14.1% [at 11.4 µM].

For the molecule `COc1ccc(COC(=O)N/N=C2/C[C@@H](O)[C@@H](O)[C@@H]3[C@@H]4C(=O)N(c5cccc(Oc6ccccc6)c5)C(=O)[C@H]4CC[C@@H]23)cc1`, the activity, negative = inhibition was -7.36% [at 11.4 µM]. For `CC(=O)N1CCC2(CCN(Cc3ccncc3)CC2)CC1`, the AC50 entry is “inactive”.

`CN(C)C(=O)c1ccc(-c2cncnc2Nc2ccccc2)cc1`: the activity, negative = inhibition was -3.51% [at 2.29 µM]. `O=C(Nc1ccc(Cl)cc1)c1cnc(-c2ccccc2)nc1-c1ccccc1`: the AC50 is 0.794 µM (active). Still for that read-out and setting: the result for `Cc1oc(=O)c(NC(=O)c2ccccc2)cc1C(=O)c1ccccc1` reads 12.6 µM (active); that for `CCCN(CCc1ccccc1)[C@H]1CCc2c(O)cccc2C1`, “inactive”.

Turning to `CCOC(=O)CSc1cc(CS(=O)c2ccc(Cl)cc2)nc(-c2ccccc2)n1` (stereo unspecified), the AC50 is 1.26 µM (active). Consider `Cc1nc2ccccc2nc(C)c1=NO`, for which the AC50 result was “inactive”. For the molecule `Cc1cccc(NC(=O)Cn2c(=O)oc3ccccc32)c1`, the AC50 entry is “inactive”. `CCC#CCOCC(=O)Nc1ccccc1`: the AC50 entry was “inactive”. As to `Cc1cc([N+](=O)[O-])c(C)c(Br)c1C`, the activity, negative = inhibition was 20.3% [at 11.4 µM].

Turning to `C1CCc2c(nc3nnnn3c2NC2CCCC2)C1`, the AC50 entry is “inactive”. For the molecule `COc1cccc(NC(=S)NN2CCN(C)CC2)c1`, the AC50 entry was “inactive”. On to `CCOc1ccc(C2=Nn3c(nnc3-c3ccco3)SC2)cc1`, for which the AC50 was 2.24 µM (active). Regarding `CN(C)/C(CN1CCN(C=O)CC1)=C1\N=C(c2ccccc2)OC1=O`, the AC50 result is “inactive”. On the same count and under the same terms, to `COc1ccc(C(=O)N/N=C2/SCC(=O)N2Cc2ccc3c(c2)OCO3)cc1OC` belongs 14.1 µM (active).

Regarding `CC[C@H](C)[C@@H]1O[C@]2(CC[C@@H]1C)C[C@H]1C[C@H](CC=C(C)[C@@H](O[C@@H]3C[C@H](OC)[C@H](O[C@@H]4C[C@H](OC)[C@H](O)[C@H](C)O4)[C@H](C)O3)[C@@H](C)C=CC=C3CO[C@@H]4[C@@H](O)C(C)=C[C@@H](C(=O)O1)[C@]34O)O2`, the AC50 result was “inactive”. Same read-out and setting: to `Cc1ccc(C(=O)N/N=C/c2ccc(S(=O)(=O)O)o2)c(Cl)c1` belongs “inactive”; to `Cn1cccc1C(=O)N1CCC2(CCN(C(=O)Nc3ccccc3)CC2)CC1`, “inactive”. For `NC1(C(=O)O)C[C@H](C(=O)O)[C@H](C(=O)O)C1` (stereo partly specified), the AC50 is 6.31 µM (active). With `COc1ccc(/C=N/NC(=O)CCCOc2ccc(Cl)cc2Cl)cc1[N+](=O)[O-]`, the AC50 is 2.24 µM (active). In the case of `N#Cc1cccc(-c2cncnc2NCc2cccnc2)c1`, the activity, negative = inhibition is 6.75% [at 2.29 µM]. In the case of `O=C(O)COc1ccc(OCCNC[C@@H](O)COc2ccccc2)cc1`, the AC50 result was “inactive”. Turning to `CCOC(=O)c1ccccc1NC(=O)/C(C)=C/C(=O)O`, the AC50 entry was “inactive”. On to `Cc1ccc(C)c(NC(=O)C2CC3c4ccccc4C2c2ccccc23)c1` (stereo unspecified), for which the AC50 was 5.01 µM (active). Turning to `CCc1nc(N2CCC3(CC2)OCCO3)c2nnn(Cc3ccccc3Cl)c2n1`, the AC50 was 11.2 µM (active). As to `Cc1noc(C)c1-c1nc(Nc2ccc(F)cc2)c2ccccc2n1`, the activity, negative = inhibition is -2.69% [at 2.29 µM]. For `CC(=O)NCCNc1nc(-c2ccc3c(c2)OCO3)nc2ccccc12`, the activity, negative = inhibition was 5.84% [at 2.29 µM]. With `N/N=C1/c2ccccc2N[C@H]1OC(=O)Nc1cccc(Cl)c1`, the activity, negative = inhibition is -11.6% [at 11.4 µM].

As for `COc1ccc(C(=O)N/N=C(\C)Cn2nc([N+](=O)[O-])cc2C)cc1`, the AC50 entry was “inactive”.
